Source: PubChem BioAssay
G9a inh = inhibitors of human histone lysine methyltransferase G9a; Potency, µM (series often up to 102 µM), without a hit: at the highest dose activity, negative = inhibition, hits mostly inhibitors; Q96KQ7; AID 504332; G9a H3K9 monomethylation, AlphaScreen, 2 h; 350,000 tested, 8.8% active; also: potency is read from the fitted curve at half-maximal effect; % is scaled to controls: 0 for no effect and ±100 for the full control effect; nearly all actives have a fitted effect of over 75% in size
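Step 1: enzyme (final 20 nM) with compound, 15 min RT. Step 2: substrate peptide 500 nM and SAM 20 uM, 2 h RT. Step 3: anti-H3K9me1 antibody and AlphaScreen beads, 10 min, then plate read.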
PI5P4K alpha inh = PI5P4K alpha (human) kinase inhibition; P48426; PI5P4Kalpha enzyme, ADP-Glo luminescence, 60 min; stronger effect = lower value; max response, %; 330,000 tested, 1.2% active; AID 652105; active = max response of -50% or lower; inconclusive = between -30% and -50%; inactive = -30% or higher; also: value at the top dose of about 77 µM; % is scaled to controls: 0 for no effect and ±100 for the full control effect
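Single end-point luminescence (ADP-Glo) quantified ADP from PI5P4Kalpha turnover; ATP 5 microM final, 1 h at RT, 0.1% CHAPS and 0.28 mM EGTA in HEPES pH 7.4.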
JMJD2A Tudor = JMJD2A Tudor domain (human) inhibition; 390,000 tested, 4.4% active; AlphaScreen JMJD2A-Tudor / H3K4me3 peptide binding; Potency, µM (titrated, usually from 114 µM), for inactives: top-dose activity change, negative = inhibition, most hits filed as inhibitors; also: potency is read from the fitted curve at half-maximal effect; % is scaled to controls: 0 for no effect and ±100 for the full control effect; nearly all actives have a fitted effect of over 50% in size
PLK1 PBD inh = inhibitors of human PLK1 polo-box domain binding | Plk1 PBD binding of FITC phosphopeptide, fluorescence polarization | P53350 | 360,000 tested, 2.8% active | Potency, µM, inactives show max response, negative = inhibition, hits mostly inhibitors; also: potency is read from the fitted curve at half-maximal effect; series mostly up to about 57 µM; % is scaled to controls: 0 for no effect and ±100 for the full control effect; nearly all actives have a fitted effect of over 65% in size
HP1b binding inh = HP1-beta chromodomain-methylated histone interaction inhibition | AlphaScreen HP1-beta / biotin-H3K9me3 peptide binding | 390,000 tested, 0.56% active | Potency, µM (titrated, usually from 114 µM), for the others: at the highest dose activity change, negative = inhibition, most hits filed as inhibitors; also: potency is read from the fitted curve at half-maximal effect; nearly all actives have a fitted effect of over 70% in size
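Compound inhibition of the preformed complex between 50 nM HP1-beta and 50 nM biotinylated H3K9me3 peptide was read by AlphaScreen. Buffer was PBS pH 7.4 with 0.01% Tween-20. Incubations ran 30 min at room temperature, with 10 ug/mL donor/acceptor beads.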
BAZ2B block = BAZ2B (human) inhibition. Potency, µM (highest dose often 114 µM), for the others: at the highest dose activity change, negative = inhibition, hits mostly inhibitors. AlphaScreen BAZ2B-H3K14Ac peptide displacement. 360,000 tested, 4.4% active. Q9UIF8; also: potency is read from the fitted curve at half-maximal effect; % is scaled to controls: 0 for no effect and ±100 for the full control effect; nearly all actives have a fitted effect of over 60% in size
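AlphaScreen luminescence quantifies BAZ2B engagement of H3K14Ac peptide; the protein and biotinylated peptide are both at 50 nM final, buffer PBS pH 7.4 with 0.01% Tween-20, all steps at room temperature.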
The depositor's hits bear a star; ? = inconclusive; . = not tested or not shown; [ ] = another dose, or the depositor's remark. An excerpt weighted towards active compounds, which were near 12% of everything screened. Unless noted, calls follow the shape of the dose curve; as a rule, active = well fitted curve in the direction sought with a large enough effect; inconclusive = small, poorly fitted or top-dose-only effect, or another doubt; inactive = no such curve, though single readings can be large; an effect the other way counts as inactive or inconclusive.

SMILES | G9a inh | PI5P4K alpha inh | JMJD2A Tudor | PLK1 PBD inh | HP1b binding inh | BAZ2B block
Cc1cccc(C)c1NC(=O)CN(C)C(=O)c1cccc(-n2cccc2)c1 | 50.1µM* | ? | 8.91µM* | -27.4% | ? | 50.1µM*
CN(C)c1ccc(NC(=O)Nc2csc3ccccc23)cc1 | 8.91µM* | -3.1 | ? | -0.5% | -8.5% | 35.5µM*
Cc1nc(N2CCOCC2)c2c(C(=O)N3CCN(c4cc(Cl)ccc4C)CC3)c(C)oc2n1 | -37.9%[59 µM] | . | -23.3% | . | 15.1% | -11.5%[57.1 µM]
O=C1c2ccccc2C(=O)C1Cc1cccc2ccccc12 | 50.1µM* | . | ? | 6.7µM* | -30.4% | ?
O=C(Cc1c(F)cccc1Cl)NNC(=O)c1ccncc1 | 4.2%[12.7 µM] | 3.8 | -9.8% | 0.0% | 26.7% | ?
O=C(NO)c1cc(OCC(F)(F)F)ccc1OCC(F)(F)F | 79.4µM* | -0.2 | -27.7%[57.1 µM] | -1.3% | 10.3% | -34.3%
COCCN(C(=O)CSc1nnc(-c2ccco2)n1C)c1c(N)n(CC(C)C)c(=O)[nH]c1=O | -6.4%[12.7 µM] | 1.5 | -6.8% | -13.2% | 43.0% | -8.3%
CN(C)C(=O)c1cccc(-c2cc(NC=O)c3ncc(-c4ccc(F)cc4)n3c2)c1 | . | -29.7 | . | -17.2% | . | .
CCCC(=O)Nc1cc(C(=O)O)ccc1Sc1ccc(C)cc1 | 44.7µM* | 5.9 | -11.6% | ? | 34.5% | 1.5%
Cc1c(/C=N/NC(=O)c2cc(Br)ccc2O)c(=O)n(C)c(=O)n1C | 5.1%[59 µM] | -8.1 | -0.7% | -3.9% | 24.5% | 4.1%
O=S(=O)(c1ccc(SCc2ccccc2)nc1)N1CCCC1 | ? | -0.6 | 113.1% | -1.2% | 167.8% | 71.4%
CC12CCC=CC1C(c1ccc3ccccc3c1C=Cc1ccccc1)N(Cc1ccccc1)C2=O (stereo not drawn) | . | . | -35.9% | . | 0.4% | .
C=CCc1ccccc1OCC(O)CN1CCN(c2ccc(C)cc2)CC1 (stereo not drawn) | 12.6µM* | . | 3.55µM* | -3.0% | ? | 28.2µM*
CCC(=O)N1N=C(c2cccs2)CC1c1ccc(C)cc1 (stereo not drawn) | 13.4% | 6.6 | -33.6% | 26.7µM* | 28.9% | 14.4%
COc1ccccc1OCCCCN1CCCCC1 | 25.2% | -1.3 | -9.2% | -4.9% | 10.3% | -35.0%
CCC(Sc1ncnc2sc3c(c12)CCCC3)C(=O)OC(C)C (stereo not drawn) | 163.9%[59 µM] | . | 81.7% | . | 104.3% | 177.9%
OCCN(CCO)Cc1ccc(Br)cc1 | 20µM* | -5.3 | 20µM* | -2.0% | -35.0% | 50.1µM*
CC(C)COP(=O)(c1ccc(N(C)C)cc1)C(O)c1ccc(N(C)C)cc1 (stereo not drawn) | 39.8µM* | -5.0 | ? | 5.2% | 1.1% | -36.3%
COc1ccc(C2CC(=O)c3c(C)nc(N4CCN(C=O)CC4)nc3C2)c(OC)c1 (stereo not drawn) | -18.5%[59 µM] | . | -21.3% | . | 22.0% | -35.9%
O=C(c1cccc(F)c1)N1CCC2(CC1)CN(C(c1ccccc1)c1ccccc1)C2 | 5.6%[12.7 µM] | . | . | . | . | .
COc1cccc(CNC(=O)CN2C(=O)CSc3ccc(S(=O)(=O)N(C)C)cc32)c1 | -3.7%[59 µM] | . | -2.6% | . | 30.9% | -15.4%
COc1cc(C2CC(=O)Oc3c2c(=O)[nH]c2ccccc32)cc(OC)c1OC (stereo not drawn) | -44.6%[59 µM] | . | 0.7% | . | 44.4% | -18.4%
COc1ccc(-c2nc3cnc(OC)nc3n(C[C@H]3CCCO3)c2=O)cc1 | 4.5%[0.501 µM] | . | . | . | . | .
Cc1ccc(Cn2c(C)c3cnn(CC(=O)O)c(=O)c3c2C)cc1 | -2.8%[59 µM] | . | -12.1% | . | 20.0% | -11.8%
CCOC(=O)C1CCN(C(=O)COC(=O)c2nc3nc(C)cc(C)n3n2)CC1 | -1.1% | -1.0 | 2.1% | -4.2% | 17.0% | -6.5%
CCCCNCCOCCOc1ccccc1-c1ccccc1 | ? | 2.2 | 1.41µM* | -8.6% | ? | ?
Cc1cc(C)c2oc(C(=O)N3CCN(Cc4ccccc4)CC3)cc(=O)c2c1 | 4.2%[2.33 µM] | -0.1 | -18.1% | -0.6% | 31.4% | -1.9%
